ALR inh = human ALR oxidase inhibition via reduced H2O2; 290,000 tested, 3.8% active; inhibition, % (no concentration beside the values); purified ALR, DTT oxidation, H2O2 HRP-luminol luminescence; AID 485317; P55789;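 active means mean replicate inhibition above about 79%, with every replicate also reaching it, limit read from the data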
Target sequence (P55789 whole entry, looked up): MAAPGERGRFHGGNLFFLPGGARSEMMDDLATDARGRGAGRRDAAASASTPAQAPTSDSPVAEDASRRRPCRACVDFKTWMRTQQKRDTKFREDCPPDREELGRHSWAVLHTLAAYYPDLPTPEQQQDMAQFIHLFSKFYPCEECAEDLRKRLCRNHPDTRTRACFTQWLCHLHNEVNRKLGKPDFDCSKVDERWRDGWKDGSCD
rCAG RNA binder = r(CAG) repeat RNA binding; TO-PRO-1 dye displacement fluorescence; inhibition, % at 3 µM; 370,000 tested, 1.3% active; AID 651821;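 active means inhibition above the plate cutoff, the mean of all test compounds on that plate plus 3 SD, cut at about 35% in these data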;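 further: 0% = DMSO alone and 100% = 100 µM mitoxantrone as full dye displacement; higher means more dye released from RNA so lower well fluorescence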
APOBEC3G inh = APOBEC3G (human) deaminase inhibition; inhibition, % at 20 µM; recombinant A3G, ssDNA deamination FAM/TAMRA fluorescence; 330,000 tested, 0.28% active; Q9HC16;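 active means inhibition of at least 40% at 20 µM, with no more than 30% in the related APOBEC3A deaminase screen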;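 further: plate controls were DMSO wells with A3G for no effect and wells lacking A3G enzyme for full effect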
PHOSPHO1 block = inhibitors of human PHOSPHO1 phosphatase | Q8TCT1 | recombinant PHOSPHO1, absorbance phosphatase assay | inhibition, % at 13.3 µM | 290,000 tested, 1.1% active; in the data active means inhibition above about 60%
Target sequence (Q8TCT1 whole entry, looked up): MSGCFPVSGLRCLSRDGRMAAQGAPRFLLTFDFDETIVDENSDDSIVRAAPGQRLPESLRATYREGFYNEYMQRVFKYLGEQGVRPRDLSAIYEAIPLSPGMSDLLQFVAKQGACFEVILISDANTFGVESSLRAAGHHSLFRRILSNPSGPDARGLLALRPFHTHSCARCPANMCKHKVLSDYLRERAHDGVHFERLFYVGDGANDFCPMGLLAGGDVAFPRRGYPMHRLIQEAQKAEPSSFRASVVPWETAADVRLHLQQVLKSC
APOBEC3A inh = inhibitors of human APOBEC3A DNA deaminase; P31941; recombinant A3A, FAM/TAMRA ssDNA deamination fluorescence; inhibition, % at 20 µM; 330,000 tested, 0.41% active;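 active means at least 40% inhibition at 20 µM here, with at most 30% in a related deaminase screen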;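 further: plate controls were A3A with DMSO for no effect and wells lacking A3A enzyme for full effect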
aDG glyco up = increases alpha dystroglycan glycosylation; Pro5-aDG cells, alpha-DG glycosylation AlphaScreen (IIH6); 0% Pro5, 100% B10-LARGE cell signal; activation, % at 10 µM; 360,000 tested, 0.22% active;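 active means activation of at least 8% versus controls, or a plate z-score of at least 8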;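 further: Pro5 are CHO cells carrying HIG-tagged alpha-DG that lacks glycosylation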
An asterisk follows results filed as active; ? = inconclusive; · = no result shown. The list is not random: actives were taken first. Their share in the collection is about 5.4%.

SMILES	ALR inh	rCAG RNA binder	APOBEC3G inh	PHOSPHO1 block	APOBEC3A inh	aDG glyco up
O=C(COC(=O)c1ccc(Cl)nc1)NCCC1=CCCCC1	87.7*	-3.3	-0.9	20.1	2.2	-0.1
Nc1cccc2c1C(=O)N(C(=O)/C=C/c1cccc(F)c1)C2=O	98.4*	8.0	-2.7	-28.8	3.7	-0.3
CN(C)S(=O)(=O)c1cccc(NC(=O)CSc2ncnc3ccccc23)c1	99.0*	8.1	-3.5	19.7	8.2	0.1
Cc1nn(C)cc1NC(=O)C[C@H]1CC[C@H]2[C@@H](COc3ccc(NC(=O)Nc4ccccc4)cc3C(=O)N2C)O1	·	3.1	·	·	·	·
O=C(c1cccn2c(=O)c3cc4ccccc4cc3nc12)N1CCN(c2ccccc2)CC1	-10.5	·	0.0	100.3*	2.4	·
O=C(Nc1cc(Br)ccc1O)c1cc(-c2ccccc2)on1	·	3.9	5.6	34.3	7.1	0.0
Nc1cc(=O)[nH]c(SC/C=C/c2ccccc2)n1	-0.8	3.8	-1.3	19.4	-12.6	0.2
C/C(=N\Nc1ccc([N+](=O)[O-])cc1)c1cccc(N)c1	99.0*	5.8	-2.2	13.4	1.9	-0.1
CNS(=O)(=O)c1ccc2ccccc2c1	-9.2	-4.6	-2.6	20.3	-8.9	-0.1
c1ccc(Cc2noc(CN3CCC(CN4CCOCC4)CC3)n2)cc1	-2.4	-4.0	-9.0	61.1*	1.4	0.4
O=C(NCCCN1CCOCC1)c1nn2c(C(F)(F)F)cc(-c3ccco3)nc2c1Cl	-4.2	4.1	-8.9	40.3	-4.5	0.2
O=c1[nH]c(SCc2ccccc2F)nc2ccccc12	-14.3	-1.1	-0.9	36.8	1.9	-0.2
COC(=O)[C@]12C[C@H](CC(=O)NCCCN3CCCC3=O)C(=O)N(CCC3=CCCCC3)C1=C[C@H](C(C)C)O[C@@H]2C1CC1	·	-2.3	·	·	·	·
COc1ccc(NC2CCCN(C(=O)c3ccc4[nH]c(C)c(C)c4c3)C2)cc1OC (centres undefined)	99.5*	2.3	-9.0	1.0	-12.3	-0.1
O=C(CSc1nc(O)cc(=O)n1-c1ccccc1)c1ccc(Br)cc1	98.3*	16.9	-3.6	1.5	4.2	-0.1
Cn1ccc(C(=O)N/N=C/c2cccnc2)n1	0.9	0.8	-4.8	28.0	-5.3	-0.1
COc1ccc(C(N)CCc2ccco2)cc1 (centres undefined)	99.1*	6.7	-5.8	20.8	-3.4	-0.2
CCC(=O)N1CCc2cc(Br)c(S(=O)(=O)N3CCC(C(=O)NC(C)(C)C)CC3)cc21	·	1.8	·	·	·	·
CNC(=O)c1ccc(Nc2nnc(-c3ccc(C(N)=O)cc3)c3ccccc23)cc1	-16.2	-3.2	-6.5	32.6	-4.0	0.2
Cc1cc(C(=O)CSc2nnnn2C)c(C)n1CCc1ccc(Cl)cc1	-2.6	0.0	-5.6	81.6*	-4.3	0.1
CCC(C)NC(=O)c1nc2c(nnn2Cc2ccccc2Cl)c(=O)[nH]1 (centres undefined)	87.6*	7.8	-5.3	17.9	-5.6	0.2
CC(C)(C)C(=O)NC(=S)Nc1cc(C(=O)O)ccc1Cl	·	1.8	-3.6	-2.6	-4.0	0.0
CS(=O)(=O)c1cccc(C(=O)Nc2nnc(C3=COCCO3)o2)c1	99.1*	4.4	-2.4	·	1.0	-0.2
C#CCNC(=O)C[C@H]1C[C@@]2(C(=O)OC)C(=C[C@H](C3CCCC3)O[C@@H]2C)N(Cc2ccccc2)C1=O	·	0.5	·	·	·	·
CCOC(=O)C1CSCCS(=O)(=O)N1Cc1cccc(Cl)c1 (centres undefined)	·	4.6	·	·	·	·
SMILES	ALR inh	rCAG RNA binder	APOBEC3G inh	PHOSPHO1 block	APOBEC3A inh	aDG glyco up
O=c1c(-c2n[nH]c(=S)n2-c2ccccc2)cccn1Cc1cccc(Cl)c1	93.0*	4.5	16.8	52.1	-4.5	-0.2
CN1C=CC=C/C1=C1/SC(=S)N(Cc2ccccc2)C1=O	99.2*	0.0	-1.2	-10.9	-4.2	-0.3
COc1ccc(-c2cn3cc(Cl)ccc3n2)cc1OC	48.9	-1.5	4.6	5.1	5.2	0.2
CCCN1C(=O)c2[nH]nc(-c3ccccc3)c2C1c1ccc(Br)cc1 (centres undefined)	·	2.3	·	·	·	·
COc1cc(-c2nc3ccccn3c2/N=C/c2ccccc2)ccc1O	84.4*	-0.6	-2.6	5.4	-7.8	0.0
CC(=O)NNc1nc(-c2ccc(C)cc2)cs1	83.1*	3.7	-9.2	-85.2	-3.0	-0.2
O=C(NCc1ccc(Cl)cc1Cl)Nc1nc([C@@H]2O[C@H](CO)[C@@H](O)[C@H](O)[C@H]2O)cs1	·	2.3	·	·	·	0.1
COc1cccc(-c2nc(CS(=O)(=O)CC(=O)NCCCN3CCc4ccccc4C3)c(C)o2)c1	99.0*	-1.3	-2.5	-2.4	-1.8	-0.4
COc1ccc(/C=N\NC(=O)c2ccc(=O)[nH]n2)cc1O	99.5*	0.4	-6.5	-13.9	2.2	0.0
O=c1cc(-c2ccc(O)c(O)c2)oc2cc(O)cc(O)c12	?	11.7	-5.0	39.7	-2.3	-0.1
CCCCc1nnc(NC(=O)CSc2nc(=O)cc(N)n2-c2cccc(C)c2)s1	98.4*	-3.4	-4.3	25.8	-1.5	0.0
CC1NC(=O)c2ccccc2-n2c1nc1ccc(F)cc1c2=O (centres undefined)	·	1.6	·	·	·	-0.2
CC(C(=O)Nc1ccc(S(N)(=O)=O)cc1)N1CCc2ccccc21 (centres undefined)	98.8*	1.2	2.5	-64.1	4.6	-0.2
Cc1csc(SCC(=O)c2cc(C)n(Cc3cccs3)c2C)n1	65.8	-2.2	-5.7	91.1*	1.5	2.7
CCCC[C@H]1C2CC(OC(=O)Nc3cccc(Br)c3)C(C2)[C@H]2CCCCN21 (some centres undefined)	·	4.5	·	·	·	·
COc1cccc(-c2nc(CS(=O)(=O)CC(=O)NCCN3CCOCC3)c(C)o2)c1	99.0*	-7.1	-2.2	7.0	-0.2	0.0
O=c1c2cc(O)c(O)cc2oc2cc(O)c(C3OC(CO)C(O)C(O)C3O)c(O)c12 (centres undefined)	99.3*	9.3	-4.8	·	-3.5	-0.1
COc1ccc(/C=C/C(=O)ONC2=NCCCCC2)cc1OC	-8.8	-6.5	-3.6	15.0	-1.1	-0.1
Cc1occc1C(=O)NCCc1ccc(Cl)cc1	96.2*	2.8	-3.7	4.1	1.5	0.1
COc1ccc(/C=N/N2CCN(c3ccccc3OC)CC2)cc1OC	32.1	-2.3	1.5	17.6	-0.3	0.0
N#Cc1ccc2nc(-c3ccc(CN4CCC(n5cc(-c6ccccc6)[nH]c5=O)CC4)cc3)c(-c3ccccc3)nc2c1	·	13.2	·	·	·	·
Cc1cc(C)n2c(SCC(=O)Nc3ccc(F)cc3)nnc2n1	-2.2	-0.5	13.2	-102.6	2.3	0.0
O=c1cc(-c2cccc3ccccc23)[nH][nH]1	88.3*	10.4	-2.9	3.4	-18.3	0.0
O=S(=O)(Nc1nc2ccccc2nc1Cl)c1ccccc1C(F)(F)F	-5.0	8.6	-12.6	18.4	-1.2	0.2
CCOC(=O)c1c(CN2CCN(CCO)CC2)n(-c2ccccc2)c2cc(Br)c(O)cc12	68.3	1.6	-3.1	28.8	-5.7	1.4
CC1(C)Cc2c(cnn2-c2cccc(F)c2)C(NC(=O)c2ccc(=O)[nH]n2)C1 (centres undefined)	92.4*	-2.4	-2.4	24.0	-2.6	0.2
